Molecules are shown by their SMILES. A number with no mark means an inactive call.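 How the source made its calls: active means compounds whose cell count with miR-34 switched on is under 0.7 times the count with it off; inactive means the rest.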

The assay is described as follows: sensitizers of A549 cells to miR-34 induction, primary screen, imaging, A549 dox-inducible miR-34, nuclei and caspase counts (AID 1347080). Further: test concentration not given here. The note with it: A549 miR-34 inducible, Hoechst nuclei count, 48 h; hits give low values; cell number ratio, induced over uninduced.
For `O=C(O)CCC/C=C\C[C@@H]1[C@@H](/C=C/C(F)(F)COc2ccccc2)[C@H](O)C[C@@H]1O`, the fold change is 1.03.
Then `CCCCCCCCCCCSCC(=O)O`, with 1.05; and `CCCCCCCCCCCCCCCCC(=O)NCCO`, with 1.04; and `CCCCC[C@](C)(O)/C=C/[C@@H]1[C@@H](C/C=C\CCCC(=O)O)[C@@H](O)C[C@H]1O`, with 0.971.
As to `CCCCC(C)(C)[C@H](O)/C=C/[C@H]1C(=O)C[C@H](O)[C@@H]1C/C=C\CCCC(=O)O`, the fold change is 1.04.
Turning to `CC(C)c1cc2c(c(O)c1O)C13CCCC(C)(C)C1CC2OC3=O` (stereo not drawn), the fold change was 0.942.
For `CCCCCCCCCCCCCCCCCC(=O)OCC`, the fold change is 0.95.
As for `CC(C)ON(CC(=O)NO)S(=O)(=O)c1ccc(-c2ccccc2)cc1`, the fold change is 0.989.
For `OCC(O)[C@@H](O)CO` (stereo partly drawn), the fold change was 0.92.
As for `CCCCCCCCCCCCCCCCCCCCCCC(=O)OCC`, the fold change was 0.908.
`C/C=C/C[C@@H](C)[C@@H](O)[C@H]1C(=O)N[C@@H](CC)C(=O)N(C)CC(=O)N(C)[C@@H](CC(C)C)C(=O)N[C@@H](C(C)C)C(=O)N(C)[C@@H](CC(C)C)C(=O)N[C@@H](C)C(=O)NC(C)C(=O)N(C)[C@@H](CC(C)C)C(=O)N(C)[C@@H](CC(C)C)C(=O)N(C)[C@@H](C(C)C)C(=O)N1C` (stereo partly drawn): the fold change was 1.02.
`CCCCC[C@H](O)/C=C/[C@H]1[C@H](O)CC(=O)[C@@H]1C/C=C\CCCC(=O)OCC(O)CO` (stereo partly drawn): the fold change is 0.945.
For the compound `CCCCNC(=O)NS(=O)(=O)c1ccc(CO)cc1`, the fold change is 1.05.

The record behind these values is PubChem BioAssay.
